This is an account of results in PubChem BioAssay.

Where “and” joins values, the source holds several entries; their conditions need not be identical. Equal values may be shown once.

The first experiment can be described thus: viability loss with induced miR-34 in A549 – imaging, A549 dox-inducible miR-34, nuclei and caspase counts, primary screen (AID 1347080). Note: test concentration not given here. As to conditions: A549 miR-34 inducible, Hoechst nuclei count, 48 h; measured here: relative caspase fold change +Dox/-Dox.
Take `O=C1N=C(O)CN1N=Cc1ccc(-c2ccc([N+](=O)[O-])cc2)o1`: the fold change stood at 1.68.
Take `CC1c2cccc(O)c2C(O)=C2C(=O)[C@]3(O)C(O)=C(C(N)=O)C(=O)[C@@H](N(C)C)[C@@H]3C[C@@H]21` (stereo not given in full): the fold change is 1.44.
Regarding `C[C@H]1O[C@@H](O[C@H]2[C@@H](O)C[C@H](O[C@H]3[C@@H](O)C[C@H](O[C@H]4CC[C@@]5(C)[C@H](CC[C@@H]6[C@@H]5C[C@@H](O)[C@]5(C)C(C7=CC(=O)OC7)CC[C@]65O)C4)O[C@@H]3C)O[C@@H]2C)C[C@H](O)[C@@H]1O` (stereo not given in full), the fold change came to 1.15.
As to `CON=C(C(=O)N[C@@H]1C(=O)N2C(C(=O)O)=C(COC(N)=O)CS[C@H]12)c1ccco1`, the fold change stood at 2.12.
On the same count and under the same terms, under `Cc1cc(=O)oc2cc(NC(=O)C3CCC(=O)N3)ccc12` (stereo not given) stands 1.59.
The same measure, in the same setting: the result for `CN1CCN2c3ncccc3Cc3ccccc3[C@@H]2C1` reads 3.94.
Same read-out and setting: under `CN(C)S(=O)(=O)c1ccc2c(c1)/C(=C\CCN1CCNCC1)c1ccccc1S2` stands 1.32.
Take `CCC(=O)NS(=O)(=O)c1ccc(-c2c(-c3ccccc3)noc2C)cc1`: the fold change was found to be 1.74.
Turning to `CN(C)CC/C=C1/c2ccccc2COc2ccccc21`, the fold change is 1.31 and 1.98.
Still for that read-out and setting: the result for `CC(=O)NCCCCCCNC(C)=O` reads 1.58; that for `COCCCCC(=NOCCN)c1ccc(C(F)(F)F)cc1`, 2.57 and 0.586 and 0.773.
Still for that read-out and setting: the result for `CCN(CC)CCOc1ccc(C(=C(Cl)c2ccccc2)c2ccccc2)cc1` reads 2.63 and 0.76; that for `CO[C@H]1/C=C/O[C@@]2(C)Oc3c(C)c(O)c4c(O)c(c(C=NN5CCN(C6CCCC6)CC5)c(O)c4c3C2=O)NC(=O)/C(C)=C\C=C\[C@H](C)[C@H](O)[C@@H](C)[C@@H](O)[C@@H](C)[C@H](OC(C)=O)[C@@H]1C`, 1.52; that for `O=C1CN(N=Cc2ccc([N+](=O)[O-])o2)C(=O)N1`, 2.
Turning to `COc1cc(N)c(Cl)cc1C(=O)N[C@@H]1CCN(CCCOc2ccc(F)cc2)C[C@@H]1OC`, the fold change was determined as 0.684.

The experiment is the same for the next values; noted with them: A549 miR-34 inducible, Hoechst nuclei count, 48 h; measured here: total cells with miR-34 induction; stronger effect = lower value.
`O=C1N=C(O)CN1N=Cc1ccc(-c2ccc([N+](=O)[O-])cc2)o1` had a cell count of 7170.
On to `CC1c2cccc(O)c2C(O)=C2C(=O)[C@]3(O)C(O)=C(C(N)=O)C(=O)[C@@H](N(C)C)[C@@H]3C[C@@H]21` (stereo not given in full), for which the cell count was 11000.
On the same count and under the same terms, under `C[C@H]1O[C@@H](O[C@H]2[C@@H](O)C[C@H](O[C@H]3[C@@H](O)C[C@H](O[C@H]4CC[C@@]5(C)[C@H](CC[C@@H]6[C@@H]5C[C@@H](O)[C@]5(C)C(C7=CC(=O)OC7)CC[C@]65O)C4)O[C@@H]3C)O[C@@H]2C)C[C@H](O)[C@@H]1O` (stereo not given in full) stands 266; under `CON=C(C(=O)N[C@@H]1C(=O)N2C(C(=O)O)=C(COC(N)=O)CS[C@H]12)c1ccco1`, 10600.
Still for that read-out and setting: the result for `Cc1cc(=O)oc2cc(NC(=O)C3CCC(=O)N3)ccc12` (stereo not given) reads 10900.
The same measure, in the same setting: the result for `CN1CCN2c3ncccc3Cc3ccccc3[C@@H]2C1` reads 10600; that for `CN(C)S(=O)(=O)c1ccc2c(c1)/C(=C\CCN1CCNCC1)c1ccccc1S2`, 9850; that for `CCC(=O)NS(=O)(=O)c1ccc(-c2c(-c3ccccc3)noc2C)cc1`, 9000.
As for `CN(C)CC/C=C1/c2ccccc2COc2ccccc21`, the cell count is 8570 and 9810.
On the same count and under the same terms, the result for `CC(=O)NCCCCCCNC(C)=O` reads 9330; that for `COCCCCC(=NOCCN)c1ccc(C(F)(F)F)cc1`, 7760 and 8160 and 6370.
Still for that read-out and setting: under `CCN(CC)CCOc1ccc(C(=C(Cl)c2ccccc2)c2ccccc2)cc1` stands 5020 and 7560; under `CO[C@H]1/C=C/O[C@@]2(C)Oc3c(C)c(O)c4c(O)c(c(C=NN5CCN(C6CCCC6)CC5)c(O)c4c3C2=O)NC(=O)/C(C)=C\C=C\[C@H](C)[C@H](O)[C@@H](C)[C@@H](O)[C@@H](C)[C@H](OC(C)=O)[C@@H]1C`, 8010; under `O=C1CN(N=Cc2ccc([N+](=O)[O-])o2)C(=O)N1`, 9510.
Molecule `COc1cc(N)c(Cl)cc1C(=O)N[C@@H]1CCN(CCCOc2ccc(F)cc2)C[C@@H]1OC` registered a cell count of 6800.

Staying with this experiment, now noted: A549 miR-34 inducible, Hoechst nuclei count, 48 h; measured here: total cells without miR-34 induction.
Turning to `O=C1N=C(O)CN1N=Cc1ccc(-c2ccc([N+](=O)[O-])cc2)o1`, the cell count is 7540.
Molecule `CC1c2cccc(O)c2C(O)=C2C(=O)[C@]3(O)C(O)=C(C(N)=O)C(=O)[C@@H](N(C)C)[C@@H]3C[C@@H]21` (stereo not given in full) showed a cell count of 11000.
On the same count and under the same terms, the result for `C[C@H]1O[C@@H](O[C@H]2[C@@H](O)C[C@H](O[C@H]3[C@@H](O)C[C@H](O[C@H]4CC[C@@]5(C)[C@H](CC[C@@H]6[C@@H]5C[C@@H](O)[C@]5(C)C(C7=CC(=O)OC7)CC[C@]65O)C4)O[C@@H]3C)O[C@@H]2C)C[C@H](O)[C@@H]1O` (stereo not given in full) reads 560; that for `CON=C(C(=O)N[C@@H]1C(=O)N2C(C(=O)O)=C(COC(N)=O)CS[C@H]12)c1ccco1`, 11300; that for `Cc1cc(=O)oc2cc(NC(=O)C3CCC(=O)N3)ccc12` (stereo not given), 11400.
Take `CN1CCN2c3ncccc3Cc3ccccc3[C@@H]2C1`: the cell count amounted to 10500.
For the molecule `CN(C)S(=O)(=O)c1ccc2c(c1)/C(=C\CCN1CCNCC1)c1ccccc1S2`, the cell count was 10600.
Same read-out and setting: under `CCC(=O)NS(=O)(=O)c1ccc(-c2c(-c3ccccc3)noc2C)cc1` stands 10300; under `CN(C)CC/C=C1/c2ccccc2COc2ccccc21`, 9460 and 10600.
Still for that read-out and setting: under `CC(=O)NCCCCCCNC(C)=O` stands 9770; under `COCCCCC(=NOCCN)c1ccc(C(F)(F)F)cc1`, 8360 and 9280 and 6710; under `CCN(CC)CCOc1ccc(C(=C(Cl)c2ccccc2)c2ccccc2)cc1`, 4620 and 8110.
On the same count and under the same terms, the result for `CO[C@H]1/C=C/O[C@@]2(C)Oc3c(C)c(O)c4c(O)c(c(C=NN5CCN(C6CCCC6)CC5)c(O)c4c3C2=O)NC(=O)/C(C)=C\C=C\[C@H](C)[C@H](O)[C@@H](C)[C@@H](O)[C@@H](C)[C@H](OC(C)=O)[C@@H]1C` reads 8050; that for `O=C1CN(N=Cc2ccc([N+](=O)[O-])o2)C(=O)N1`, 10400; that for `COc1cc(N)c(Cl)cc1C(=O)N[C@@H]1CCN(CCCOc2ccc(F)cc2)C[C@@H]1OC`, 6860.
